Source: PubChem (National Center for Advancing Translational Sciences (NCATS))
Most compounds without a hit are left out; they make up all but 12% or so of the library.
HP1b binding inh – inhibitors of HP1-beta chromodomain binding to methylated histone tails. P83916. AlphaScreen HP1-beta / biotin-H3K9me3 peptide binding. Potency, µM (titrated, usually from 114 µM), most hits filed as inhibitors. 390,000 tested, 0.56% active. AID 540317; note: nearly all actives have a fitted effect of over 70% in size
Target sequence (P83916 whole entry, looked up): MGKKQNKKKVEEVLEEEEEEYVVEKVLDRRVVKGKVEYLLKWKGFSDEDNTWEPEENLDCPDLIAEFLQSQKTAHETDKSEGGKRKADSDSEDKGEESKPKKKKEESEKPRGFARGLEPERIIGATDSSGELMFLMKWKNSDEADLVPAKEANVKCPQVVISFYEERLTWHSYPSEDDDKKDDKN
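AlphaScreen: HP1-beta (50 nM) preformed 30 min with biotin-H3(1-18)K9me3 peptide (50 nM) in PBS pH 7.4, 0.01% Tween-20. Compound added for 30 min at RT, then streptavidin donor/nickel chelate acceptor beads (10 ug/mL) for 30 min.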
G9a inh – inhibitors of human histone lysine methyltransferase G9a. G9a H3K9 monomethylation, AlphaScreen, 2 h. Potency, µM (top dose mostly 102 µM), actives largely listed as inhibitors. 350,000 tested, 8.8% active; note: nearly all actives have a fitted effect of over 75% in size
Target sequence (Q96KQ7 913-1193 limits assumed): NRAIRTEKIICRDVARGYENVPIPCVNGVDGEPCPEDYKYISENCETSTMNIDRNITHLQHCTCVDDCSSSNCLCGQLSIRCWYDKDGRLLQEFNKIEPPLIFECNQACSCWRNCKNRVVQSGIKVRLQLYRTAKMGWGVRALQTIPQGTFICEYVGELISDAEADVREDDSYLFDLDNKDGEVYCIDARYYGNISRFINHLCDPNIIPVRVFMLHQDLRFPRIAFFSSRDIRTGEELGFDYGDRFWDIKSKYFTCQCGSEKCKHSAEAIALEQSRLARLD
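Methyltransferase reactions run at room temperature for 2 h (20 nM enzyme, 500 nM biotin-H3K9 peptide, 20 uM SAM) after a 15 min compound preincubation; product detected by AlphaScreen beads and anti-H3K9me1 antibody.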
BAZ2B block – blocks human BAZ2B. 360,000 tested, 4.4% active. Q9UIF8. Potency, µM (top dose mostly 114 µM), hits mostly inhibitors. AlphaScreen BAZ2B-H3K14Ac peptide displacement. AID 504333; note: nearly all actives have a fitted effect of over 60% in size
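AlphaScreen displacement: compounds (up to 110uM) incubated 30 min at room temperature with a preformed 50 nM BAZ2B/50 nM biotinylated H3K14Ac peptide complex in PBS pH 7.4 with Tween-20. Donor and acceptor beads at 10 ug/mL final added, 20 min light-protected before reading.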
L3MBTL1 block – inhibitors of human L3MBTL1; Q9Y468; AlphaScreen L3MBTL1–H3K9me1 peptide binding; AID 485360; Potency, µM (top dose mostly 57.1 µM), most hits filed as inhibitors; 230,000 tested, 0.66% active; note: nearly all actives have a fitted effect of over 60% in size
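Read-out is AlphaScreen signal from streptavidin donor and nickel chelate acceptor beads (10 ug/mL final each) bridging L3MBTL1 (50 nM) and biotinylated K9-monomethylated H3(1-15) peptide (75 nM), after 30 min compound exposure at room temperature.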
JMJD2A Tudor inh – JMJD2A Tudor domain (human) inhibition. O75164. AlphaScreen JMJD2A-Tudor / H3K4me3 peptide binding. Potency, µM (titrated, usually from 114 µM), most hits filed as inhibitors. 390,000 tested, 4.4% active; note: nearly all actives have a fitted effect of over 50% in size
Sfp PPTase inh – blocks B. subtilis Sfp PPTase activity | Q9F4F7 | Biochemical Sfp PPTase activity, qHTS | Potency, µM, most hits filed as inhibitors | 310,000 tested, 3.5% active | AID 1490;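 note: the enzyme is Sfp with the accession as filed and its product quenches rhodamine fluorescence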
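Step 1, compound plus 15 nM Sfp-PPTase, 15 min, room temperature. Step 2, add rhodamine-CoA (5 uM) and BHQ-2-YbbR (12.5 uM). Step 3, read 525/598 nm fluorescence at 0 and 30 min.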
Each line names hits and unclear results; the compound was inactive in the other large screens. Calls come from the whole dose curve; as a rule, active = well fitted curve in the direction sought with a large enough effect; inconclusive = small, poorly fitted or top-dose-only effect, or another doubt; inactive = no such curve, though single readings can be large; an effect the other way counts as inactive or inconclusive.

Cc1nc2ccc(S(=O)(=O)CCC(=O)Nc3ccc(F)cc3C)cc2s1	G9a inh 4.5µM, JMJD2A Tudor inh 71µM (no result: L3MBTL1 block, Sfp PPTase inh)
COc1ccc(NC2CCCN(C(=O)CCC(=O)c3ccc(F)cc3)C2)cc1 (stereo unspecified)	BAZ2B block 40µM, JMJD2A Tudor inh inconclusive (no result: G9a inh, L3MBTL1 block)
Fc1cccc(CCN2CCNC[C@@H]2Cc2ccccc2)c1	JMJD2A Tudor inh 56.2µM (no result: G9a inh, BAZ2B block, L3MBTL1 block, Sfp PPTase inh)
CCOc1ccc(NC(=O)C(NS(=O)(=O)c2ccc3c(c2)CCN3C(C)=O)C(C)C)cc1 (stereo unspecified)	none (no result: BAZ2B block, L3MBTL1 block, Sfp PPTase inh)
CCc1ccc(OCC(O)CN2CCN(c3ccccn3)CC2)cc1 (stereo unspecified)	none (no result: G9a inh)
CC1(C)CC(=O)C2=C(C1)N(Cc1cccnc1)C(=O)C2(NC(=O)c1cccnc1)C(F)(F)F (stereo unspecified)	none
O=S(=O)(NCCc1ccccc1)c1ccc(N2CCCCS2(=O)=O)cc1	none (no result: L3MBTL1 block, Sfp PPTase inh)
CCn1cc(C(=O)O)c(=O)c2cc(F)c(N3CCN(C(=S)NC(=O)c4ccc(F)cc4)CC3)cc21	BAZ2B block inconclusive (no result: G9a inh)
COc1cc(N=Cc2c(CO)cnc(C)c2O)cc(OC)c1OC	JMJD2A Tudor inh inconclusive
Cc1cc(=O)n2c3ccccc3n(CC(O)CN3CCCCC3)c2c1C#N (stereo unspecified)	none (no result: G9a inh)
CCCCCc1nc2sc3c(c2c(=O)n1NC(=O)c1ccc([N+](=O)[O-])cc1)CC(C)(C)OC3	G9a inh 70.8µM, JMJD2A Tudor inh inconclusive
Clc1ccccc1-c1nnc2sc(C3COc4ccccc4O3)nn12 (stereo unspecified)	G9a inh inconclusive, Sfp PPTase inh 17.8µM
CCc1ccc2nc(N(CCCN(C)C)C(=O)c3ccc(S(=O)(=O)N4CCc5ccccc5C4)cc3)sc2c1	BAZ2B block inconclusive, Sfp PPTase inh 63µM (no result: G9a inh, L3MBTL1 block)
COc1ccc(-n2ncc3c(NCc4ccco4)ncnc32)cc1	G9a inh 45µM, BAZ2B block inconclusive, JMJD2A Tudor inh inconclusive
OC(COCc1ccc(Cl)cc1)CN1CCN(c2ccccn2)CC1 (stereo unspecified)	JMJD2A Tudor inh inconclusive
COc1cc(-c2nc3nc[nH]n3c2Nc2ccc(C(C)C)cc2)ccc1O	HP1b binding inh inconclusive, G9a inh 8.9µM, JMJD2A Tudor inh inconclusive (no result: L3MBTL1 block, Sfp PPTase inh)
O=C(Cc1ccon1)c1ccc(O)cc1O	none (no result: L3MBTL1 block)
CCCCn1c(N)c(N(C(=O)CSc2nncn2-c2ccccc2C)C2CCCC2)c(=O)[nH]c1=O	none (no result: G9a inh, BAZ2B block, L3MBTL1 block, Sfp PPTase inh)
O=C(NCC(=O)N(CCc1ccccc1)C(C(=O)NC1CCCC1)c1cccnc1)c1ccco1 (stereo unspecified)	G9a inh inconclusive
O=C(CCCn1c(=S)[nH]c2cc3c(cc2c1=O)OCO3)NCc1ccccc1Cl	none (no result: L3MBTL1 block)
Cc1ccc(/C=C/C(=O)c2ccccc2O)cc1	HP1b binding inh inconclusive, BAZ2B block inconclusive (no result: G9a inh)
Nc1c(C=C2C=CC(=O)C=C2)c(=O)nc2sc(CC(=O)N3CCOCC3)nn12	BAZ2B block inconclusive (no result: G9a inh, L3MBTL1 block)
CCCN(CCC)CCCNC(=S)Nc1ccc2nc(N3CCN(CC)CC3)cc(C)c2c1	G9a inh 50µM (no result: L3MBTL1 block)
COc1ccc(CCNC(=O)CCn2c(SCC(=O)N3CCCC3)nc3ccccc3c2=O)cc1OC	none (no result: L3MBTL1 block)
COc1ccc2c(c1)c1c(c(=O)n(Cc3ccccc3)c(=O)n1Cc1ccccc1Cl)n2C	none (no result: L3MBTL1 block, Sfp PPTase inh)
CC1=CC(C)C2(COC(c3ccc[n+](C)c3)OC2)C(C)C1 (stereo unspecified)	G9a inh inconclusive, JMJD2A Tudor inh 22µM
Cc1ccc2nc(SCC(=O)Nc3ccc(F)cc3F)nc(=O)n2c1	none (no result: Sfp PPTase inh)
CCCCC#Cc1ccccc1CC(=O)Nc1ccccc1	G9a inh 7.9µM, BAZ2B block inconclusive, JMJD2A Tudor inh inconclusive
COc1ccc(NC(=O)CN2CCCCC2)cc1S(=O)(=O)N1CCCCC1	HP1b binding inh inconclusive, JMJD2A Tudor inh 2.51µM (no result: G9a inh, BAZ2B block, Sfp PPTase inh)
C#CCOCCOCCOCCNc1nc(N2CCN(C(=O)CCCCCCCCCCNC(=O)[C@H]([C@@H](C)CC)n3cc(CCCCCN)nn3)CC2)nc(N2CCN(C(=O)CCCCCCCCCCNC(=O)[C@H]([C@@H](C)CC)n3cc(CCCCN=C(N)N)nn3)CC2)n1	BAZ2B block 56µM (no result: HP1b binding inh, JMJD2A Tudor inh, Sfp PPTase inh)
CC1(C)Cc2cccc(OCC(O)CNCc3ccccn3)c2O1 (stereo unspecified)	G9a inh inconclusive, BAZ2B block inconclusive, JMJD2A Tudor inh 89µM
COc1ccc(NC2CCCN(C(=O)c3cccnc3)C2)cc1 (stereo unspecified)	none (no result: L3MBTL1 block)
COc1ccc(-n2cc(C(=O)O)c(=O)cc2C)cc1	G9a inh 45µM, BAZ2B block inconclusive, JMJD2A Tudor inh inconclusive
O=C(c1cc2ccccc2oc1=O)N(Cc1cccs1)Cc1cccs1	JMJD2A Tudor inh 28.2µM
CCCc1c(C(=O)N/N=C/c2ccncc2)nnn1-c1nonc1N	none (no result: L3MBTL1 block)
C=CCOc1cccc(C(=O)N2CCCC(CCC(=O)NCc3ccccc3F)C2)c1 (stereo unspecified)	none (no result: G9a inh)
COc1ccc(-c2nnc(SCC(=O)Nc3cc(C)on3)o2)cc1	L3MBTL1 block inconclusive
Cn1c(Oc2ccccc2)nc2c1c(=O)n(Cc1ccc(Cl)cc1Cl)c(=O)n2C	none (no result: L3MBTL1 block, Sfp PPTase inh)
CC1(C)Cc2c(c(N3CCOCC3)nc3sc(C(=O)Nc4ccccc4)c(N)c23)CO1	G9a inh 28µM (no result: L3MBTL1 block)
